hgDAF-12 ag = hgDAF-12 agonism, primary luciferase screen; HEK293 GAL4-hgDAF12 UAS-luciferase reporter, agonist luminescence; normalized to butyrate control; activation, % at 6.8 µM; actives 1.8% (n = 370,000); AID 687014;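 active means activation above a cutoff set at the mean of all screened compounds plus 3 SD, cut at about 10% in these data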;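 further: 0% = DMSO wells and 100% = sodium butyrate wells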
DAX1 inh-1 = inhibits human nuclear receptor DAX1. P51843. HEK293 Gal4-DAX1 luciferase reporter, luminescence. inhibition, % at 6.75 µM. actives 0.99% (n = 340,000). AID 504766;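 active means inhibition above the mean over all tested compounds plus 3 SD, cut at about 4.2% in these data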;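 further: 0% = DAX1-transfected cells with DMSO and 100% = empty-vector control cells with DMSO; inhibition shows as a rise in luminescence from relieved DAX1 repression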
Target sequence (P51843 207-470 limits assumed): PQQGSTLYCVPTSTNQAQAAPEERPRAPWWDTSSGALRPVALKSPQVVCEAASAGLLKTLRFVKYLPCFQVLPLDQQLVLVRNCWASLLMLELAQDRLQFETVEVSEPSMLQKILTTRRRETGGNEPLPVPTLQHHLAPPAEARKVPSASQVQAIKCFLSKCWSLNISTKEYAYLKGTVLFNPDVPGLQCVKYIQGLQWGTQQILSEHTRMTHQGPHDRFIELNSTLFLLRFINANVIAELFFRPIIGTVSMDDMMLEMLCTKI
FXN GAA850 act = increases GAA850 frataxin promoter reporter activity | HEK293 lucGAA850 FXN promoter luciferase reporter, 24 h; percent of 10 µM SAHA response | activation, % at 6 µM | actives 0.56% (n = 360,000) | AID 540364;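 active means activation above the average of all compounds screened plus 3 SD, cutoff fixed separately per campaign, cut at about 7.5% in these data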;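 further: 0% = DMSO wells and 100% = 10 µM SAHA wells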
DAX1 inh-2 = DAX1 (NR0B1) inhibition, primary screen; AID 652010; inhibition, % at 6.8 µM; actives 1.1% (n = 370,000); HEK293T StAR-luciferase reporter, SF-1/DAX-1 repression relief;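 active means inhibition above the mean over all tested compounds plus 3 SD, cut at about 3.6% in these data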;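 further: 0% = DAX-1 cells with DMSO and 100% = cells lacking DAX-1 with DMSO; higher inhibition means more luminescence from relief of DAX-1 repression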
ssDAF12 agonist = activates DAF-12 receptor from parasite S. stercoralis; activation, % at 6.8 µM; HEK293 ssDAF-12/GRIP1 lit1-tk-luc reporter, luminescence; % of 3 µM dafachronic acid response; actives 1% (n = 370,000); AID 652126;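 active means activation above the mean over all tested compounds plus 3 SD, cut at about 0.9% in these data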;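 further: 0% = DMSO-only wells and 100% = 3 µM delta7-dafachronic acid wells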
hcDAF-12 act = H. contortus DAF-12 activation, primary screen. actives 1.4% (n = 370,000). AID 652067. activation, % at 6.8 µM. HEK293 hcDAF-12 lit1-tk-luc reporter, luminescence; 0% DMSO, 100% Δ7-dafachronic acid;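 active means activation above the mean of all tested compounds plus 3 SD, cut at about 5.5% in these data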;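 further: 100% = response to 3 µM Δ7-dafachronic acid high control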
* marks the source's active call; other numbers are inactive results; · = no result shown. The list is not random: actives were taken first. Their share in the collection is about 4.5%.

SMILES	hgDAF-12 ag	DAX1 inh-1	FXN GAA850 act	DAX1 inh-2	ssDAF12 agonist	hcDAF-12 act
COc1ccc2oc(=N)c(C(=O)Nc3ccc(F)cc3)cc2c1	-1	-1	2	0	0	0
Cc1nc(C)n(CC(=O)N2CCCC(C(=O)c3cccc4ccccc34)C2)n1 (stereo not drawn)	11*	0	3	2	0	1
COc1cc(OC)cc(C2=Cc3ccc(OC)cc3C(CC(C)=O)N2c2ccc(C#CCCO)cc2)c1 (stereo not drawn)	-2	·	·	-2	-1	-2
N#CCSc1nc2ccccc2o1	2	-1	0	0	-1	-1
OC1OC2COC(c3ccccc3)OC2C(O)C1O (stereo not drawn)	-2	·	·	1	-1	-1
COc1ccc(NC(=O)c2ccc3c(c2)OCCO3)cc1OC	8	1	6	1	0	5
CCc1ccc(-c2csc(-c3c[nH]c4ccccc34)n2)cc1	8	1	6	1	0	6.2*
O=C(O)CC1(c2ccccc2)C(=O)c2ccccc2C1=O	-1	0	0	0	-1	-1
CCC(c1nnc(SCC(=O)NCCc2ccc(OC)c(OC)c2)n1Cc1ccccc1)N(C)C (stereo not drawn)	-1	3	3	0	1.2*	0
COC(=O)c1cc(C(c2ccccc2O)C2CCCO2)n2cccc(C(C)(C)C)c12 (stereo not drawn)	2	·	·	-2	0	-4
CN(CCO)c1cccc2c1S(=O)(=O)N(Cc1cn(Cc3ccccc3C(F)(F)F)nn1)Cc1ccccc1O2	-2	·	·	-1	-1	-3
COc1ccc2nc(NC(=O)c3ccccc3C(=O)O)sc2c1	3	0	1	1	0	5.7*
Cc1c(Nc2ccc3nonc3c2[N+](=O)[O-])c(=O)n(-c2ccccc2)n1C	-1	2	1	0	-1	0
CSc1ccc(-c2csc(N3CCC(C(N)=O)CC3)n2)cc1	8	·	·	·	-1	0
CCN(CCn1cccn1)C(=O)CCc1nnc(-c2ccccc2)o1	8	-1	3	1	-1	1
O=C(CNC(=O)c1ccccc1Cl)N/N=C/c1ccc2c(c1)OCO2	-2	-1	-1	0	-1	-2
O=C(NN=C1CCCCCCCCCCC1)c1ccccc1F	12*	0	-1	3	0	3
CCOc1ccccc1CN1CCN(Cc2ccc3cc(F)ccc3n2)CC1CCO (stereo not drawn)	2	5.4*	2	0	0	5
O=C1CSC(c2cccs2)N1c1ccccc1 (stereo not drawn)	-1	0	0	0	-1	1
CC1=Nc2cc([N+](=O)[O-])ccc2NC(C)(C)C1	12*	4.8*	6	0	-2	2
COc1cc(=O)[nH]c(SC(C)C(=O)Nc2ccc3ccccc3c2)n1 (stereo not drawn)	0	0	0	0	0	3
O=C(CCn1c(=O)sc2ccccc21)NC1CCCCC1	3	0	1	0	-1	2
CCc1ccc(NC(=O)c2cc(C)no2)cc1	5	4.4*	3	0	-1	1
O=C(CC(=O)c1cc(Cl)ccc1O)c1ccccc1	12*	3	4	1	-1	2
CCOc1ccc(N=C(/C(C(=O)C(=O)N2CCOCC2)=C(\O)c2ccccc2)c2ccccc2)cc1	12*	4	8	2	0	4
O=C1NCCc2c1[nH]c1ccccc21	-1	1	0	0	-1	-2
Cc1nc2c(-c3ccc(Cl)cc3)cnn2c2c1CCC2	3	0	2	0	2.1*	3
N#Cc1c(/N=C/C=C/c2ccccc2)sc2c1CCCC2	-1	0	-2	0	-1	1
Cc1cc2cc3c(cc2nc1SCC(=O)N1CCOCC1)OCO3	2	1	0	0	0	0
CC1CC(C)CN(C(=O)CSc2nnc(-c3ccco3)o2)C1 (stereo not drawn)	1	4.8*	0	0	-1	0
